Most compounds without a hit are left out; they make up all but 28% or so of the library.
CYP2C19 inh = blockers of cytochrome P450 2C19 activity – biochemical, luminescence, ADME assay, primary screen; CYP2C19 Supersomes, luciferin-H EGE luminescence, 30 min; 21% of 96,000 active; AID 778, 2007; P33261; inhibition, % at 5 µM;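 active = CYP2C19 inhibition above a set limit at 5 µM in the primary screen, cut at about 50% in these data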
Mac1 fbg enh = enhancers of CD11b/CD18 adhesion to fibrinogen, primary screen, K562 cells, luminescence | ATPlite luminescence | activation, % at 10 µM | 0.07% of 93,000 active | Integrin beta-2 (Homo sapiens) + Integrin alpha-M (Homo sapiens), P05107+P11215 | AID 1499, 2009;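 active = 10 µM primary screen giving 50% or more activity, confirmed by 40% or more on retest at that dose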
CYP2C19 act = human CYP2C19 activators, primary screen, biochemical, luminescence | Cytochrome P450 2C19 (Homo sapiens), P33261 | recombinant CYP2C19, luciferin-H EGE luminescence; stronger effect = higher value; 0 = fully inhibited enzyme, 1 = untreated enzyme | activation factor at 5 µM | 96,000 tested, under 10 active;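 active = activation factor of at least 2 at 5 µM in the primary screen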
Mac1 fbg inh = inhibitors of CD11b/CD18 adhesion to fibrinogen, primary screen, K562 cells, luminescence; ATPlite luminescence; Mn2+ added to activate the integrin; inhibition, % at 10 µM; 0.54% of 93,000 active;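 active = primary inhibition of 50% or more at 10 µM, then 40% or more on retest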
CYP2C9 activ = human CYP2C9 activators, primary screen, biochemical, luminescence. Cytochrome P450 2C9 (Homo sapiens), P11712. recombinant CYP2C9, luciferin-H conversion; stronger effect = higher value; factor 1 = untreated enzyme, 0 = blocked. 1.4% of 96,000 active. activation factor at 5 µM;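 active = activation factor of 2 or more for CYP2C9 at a 5 µM dose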
CYP2C9 inh = blockers of cytochrome P450 2C9 activity – biochemical, luminescence, ADME assay, primary screen. P11712. CYP2C9 Supersomes, luciferin-H conversion. inhibition, % at 5 µM. 20% of 96,000 active;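 active = blocking of liver enzyme CYP2C9 beyond about 50% at 5 µM, limit read from the data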
Hits are given with their value; 0 = inactive; - = no result shown.

SMILES | CYP2C19 inh | Mac1 fbg enh | CYP2C19 act | Mac1 fbg inh | CYP2C9 activ | CYP2C9 inh
Cc1cc(C)c[n+](-c2nc3ccccc3nc2[N-]S(=O)(=O)c2ccc(Cl)cc2)c1 | - | 0 | - | 0 | - | -
COc1cc(-c2nc3ccccn3c2/N=C/c2ccccc2)ccc1O | 0 | - | 0 | - | 0 | 0
O=S(=O)(c1cccs1)N1CCCc2cccc(O)c21 | 66 | 0 | 0 | 0 | 2.9 | 0
c1ccc2c(c1)ncn2CCCCOc1ccc2c(c1)CCC2 | 0 | 0 | 0 | 82 | 0 | 0
CCCCN1CCc2[nH]c(=S)[nH]c(=O)c2C1 | - | 0 | - | - | - | -
COc1cccc(OCC(O)CN(CCO)Cc2ccccc2)c1 (centres undefined) | 0 | 0 | 0 | 0 | 0 | 0
CCOC(=O)CN1C(=O)COc2ccc(C(C)(C)C)cc21 | 0 | 0 | 0 | 0 | 0 | 0
Cc1ccc(-c2nnc(-c3ccc(NC(=O)c4ccco4)cc3)o2)cc1 | 66.6 | 0 | 0 | 0 | 0 | 79.1
COc1ccccc1NC(=O)N1CCN(c2ncccn2)CC1 | 0 | 0 | 0 | 0 | 2.4 | 0
COc1ccccc1C(=O)NCCCn1cc(Br)c(C)n1 | 73.1 | 0 | 0 | 0 | 0 | 0
O=C(c1cc2ccccc2o1)N1CCN=C1SCc1cccc(F)c1 | 0 | 0 | 0 | 0 | 0 | 0
Cc1ccc(CCNC(=O)Cn2cccc2)cc1 | 76 | - | 0 | - | 0 | 0
CC(=O)N1CCN(c2nnnn2-c2ccccc2)CC1 | 0 | 0 | 0 | 0 | 0 | 0
Cc1ccc(NC(=O)CCC(=O)n2nc(C)cc2C)c(C)c1 | 0 | 0 | 0 | 0 | 0 | 0
CCc1ccccc1NC(=O)COc1ccc2c(=O)c(Oc3cc(C)ccc3C)coc2c1 | - | 0 | - | 0 | - | -
C=CCn1c(=N)n(CC(=O)OCC)c2ccccc21 | 0 | 0 | 0 | 0 | 0 | 0
CCC(c1nnnn1CCc1ccccc1)N1CCN(C(=O)c2ccco2)CC1 (centres undefined) | 0 | 0 | 0 | 0 | 0 | 0
CSc1nc2ccc(NC(=O)c3cc4ccccc4o3)cc2s1 | - | 0 | - | 0 | - | -
Cc1ccc(CCNC(=O)CN2CCN(Cc3ccccc3F)C2=O)cc1 | 0 | 0 | 0 | 0 | 0 | 81
CCc1ccc(C(C)NC(=O)c2ccc(F)cc2)cc1 (centres undefined) | 55 | 0 | 0 | 0 | 0 | 51
O=C(c1cc(-c2cccs2)on1)N1CCN(c2ccccc2)CC1 | 63 | 0 | 0 | 0 | 0 | 72
COC(=O)CSc1nc2sc(C)c(C)c2c(=O)n1C | 0 | 0 | 0 | 0 | 0 | 0
CCn1c(SCC(=O)N/N=C/C=C\c2ccccc2[N+](=O)[O-])nc2ccccc21 | 0 | 0 | 0 | 0 | 0 | 0

Assay outcomes: PubChem, Sanford-Burnham Center for Chemical Genomics
